The values that follow come from PubChem BioAssay.

The nature of test [1]: yeast TOR pathway RPL19A-GFP modulators, primary screen, cell-based, S. cerevisiae, multiplex flow cytometry (AID 1862; in the data active means percent of DMSO control GFP below about 86%;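 further: lower values mimic rapamycin by blocking the RPL19A rise seen in DMSO cells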). The note with it: S. cerevisiae RPL19A-GFP strain, flow cytometry fluorescence, 3 h; at 10 µM; stronger effect = lower value.
Test [2] can be described thus: modulators of MEP2-GFP levels in yeast, primary screen, S. cerevisiae, multiplex flow cytometry (AID 1867;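 active means GFP response, as percent of the DMSO control, above the screen-wide mean plus 3 SD, about 139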;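 further: median GFP channel fluorescence of barcode-gated MEP2-GFP cells measured by flow cytometry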). The note with it: S. cerevisiae MEP2-GFP strain, 3 h, at 10 µM, stronger effect = higher value, 100% means same as DMSO wells. For orientation: A flow cytometer gives signals particle by particle.
Test [3] can be described thus: modulators of CIT2-GFP expression in yeast, primary screen, S. cerevisiae, GFP fusion, multiplex flow cytometry (AID 1870;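 active means percent response above a set limit, the screen-wide mean plus 3 SD, cut at about 130% in these data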;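 further: barcoded CIT2-GFP strain pooled with four other GFP strains with rapamycin as positive control; median GFP fluorescence per well over plate mean of DMSO wells so 100% = DMSO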). Conditions: 3 h, at 10 µM, stronger effect = higher value.
The nature of test [4]: modulators of LAP4-GFP expression in yeast, primary screen, S. cerevisiae, multiplex flow cytometry (AID 1873;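 active means GFP signal, as percent of the solvent control, above the screen mean plus 3 SD, about 149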). Conditions: 3 h, at 10 µM, stronger effect = higher value.
Test [5] is described as follows: modulators of AGP1-GFP expression in yeast TOR pathway, primary screen, cell-based, multiplex flow cytometry, S. cerevisiae (AID 1887;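 active means GFP signal above the screen-wide mean plus 3 SD, that is over about 124.5% of the solvent control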;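 further: AGP1-GFP fusion strain of S. cerevisiae within a five-strain barcoded multiplex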). Conditions: 3 h, at 10 µM, stronger effect = higher value.
Test [6] is described as follows: inhibitors of CD8+ T cell-vesicle binding, pilot screen, LFA-1/ICAM-1 modulator project, MLPCN validation set, flow cytometry (AID 2523;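 active means response below a set limit, under 55% cells CD8-positive and vesicle-bound, and CD8 cells' 90th-percentile brightness under 279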;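 on vesicle binding response: mean PE anti-B7-1 fluorescence of CD8+ cells relative to row control; 100% = QL9-loaded vesicles with DMSO vehicle in the same plate row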). The note with it: 2C mouse CD8+ T cells, at 7 µM, stronger effect = lower value; double positive events: measured here: CD8+/vesicle+ event percentage.
In test [7] the target is Integrin beta-1 (Homo sapiens) + Integrin alpha-4 (Homo sapiens) (UniProt P13612+P05556). Briefly: inhibition of HUTS-21 binding to VLA-4, pilot screen, VLA-4 allosteric modulator project, U937 cells, HUTS-21 mAb, flow cytometry, validation set (AID 2674;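 active means inhibition above 50%, about 3 SD of the validation set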;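 further: antibody binding induced by the VLA-4 ligand LDV present at three times its Kd; 0% = LDV ligand with antibody and no compound and 100% = antibody without LDV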). Conditions: HUTS-21 LIBS mAb binding, at 6.7 µM, stronger effect = higher value, binding induced by LDV ligand.
The nature of test [8]: superoxide lowering in aged yeast cells, pilot screen, validation compound set (AID 2706;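 active means superoxide response below 65% of plate, a cut near 3 SD across the whole screen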;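 further: yeast exposed to compound for one week at 30 degrees C before staining; 100% = mean of all compound wells on the same plate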). The note with it: S. cerevisiae aging, superoxide DHE fluorescence; at 10 µM; stronger effect = lower value.
Test [9] has as its target Beta-adrenergic receptor kinase 1 (Homo sapiens) (UniProt P25098). Briefly: GRK2 binders displacing RNA aptamer, biochemical, validation, human GRK2, bead flow cytometry (AID 488806;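 active means aptamer binding inhibition above 30%, about 3 SD of noise from non-fluorescent compounds; inactive means inhibition at or below 30%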). The note with it: bead-bound GRK2, FAM-aptamer displacement, at 10 µM, stronger effect = higher value.
The target in test [10] is Beta-2 adrenergic receptor (Homo sapiens) (UniProt P07550). Briefly: beta2AR agonists driving receptor internalization, pilot screen, cell-based, FAP fluorogen, flow cytometry, validation set (AID 504459;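 active means percent response above 42, roughly 3 SD of non-fluorescent test compounds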;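 further: agonist-driven loss of surface beta2AR via internalization measured by FAP dye flow cytometry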). The note with it: Am2.2-beta2AR cells, FAP surface receptor flow cytometry; at 10 µM; stronger effect = higher value.
Test [11] concerns the target AP-2 complex subunit beta (Homo sapiens) (UniProt P63010). Briefly: inhibitors of arrestin peptide binding to AP2, pilot screen, biochemical, validation set, GST-AP2 beads, flow cytometry (AID 504541;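 active means inhibition above 54%, about 3 SD of non-fluorescent compounds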;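 further: AP2 carries R879A mutation and is captured from E. coli lysate; bead-bound FITC arrestin peptide fluorescence measuring arrestin peptide binding to AP2; 0% = DMSO wells and 100% = excess unlabeled arrestin peptide control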). Conditions: FITC arrestin peptide, at 10 µM, stronger effect = higher value, AP2 beta2 appendage fragment, R879A mutant.
Test [12] in a line: yeast V-ATPase proton transport modulators, S. cerevisiae, pHLuorin, HTS validation (AID 504600).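 Further: plate controls were DMSO for no effect and reference compound for full effect.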 Conditions: S. cerevisiae pHLuorin cytosolic pH, at 10 µM, stronger effect = higher value.
In test [13] the test system is anti-desmoglein-3 scFv antibody binding to human DSG3. Briefly: inhibitors of anti-DSG3 scFv binding to DSG3, pilot screen, biochemical, validation compound set, bead-based, flow cytometry (AID 588368;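 active means binding below the plate cutoff, the plate median minus 3 SD, with a reading above zero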;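 further: signal is the median channel fluorescence of bead-bound GFP antibody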). The note with it: Protein G beads, DSG3-Fc, scFv-GFP binding, at 10 µM, stronger effect = lower value.
Test [14] in a line: inhibitors of fungal efflux pumps CDR1, CDR2, MDR1, pilot screen, validation compound set, multiplex, phenotypic (AID 588506;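 active means efflux inhibition above 0.42, the validation set average plus 4 SD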;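 further: Nile Red retained in cells so higher fluorescence means more efflux inhibition; 0 = negative control wells and 1 = enniatin B 25 µM full block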). Conditions: S. cerevisiae pump-expressing triplex, Nile Red efflux flow cytometry; at 10 µM; stronger effect = higher value; the pumps come from Candida albicans.
In test [15] the target is ATP-binding cassette sub-family B member 6 (Homo sapiens) (UniProt Q9NP58). Briefly: ABCB6 transporter inhibitors, pilot screen, K562-ABCB6 cells, flow cytometry, validation set (AID 588550;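 active means inhibition above the screen-wide mean plus 3 SD, about 51%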;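 further: 0% = DMSO wells and 100% = benzethonium chloride 70 µM positive control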). Conditions: K562-ABCB6 porphyrin accumulation, 1 h, at 10 µM, stronger effect = higher value.
A short description of test [16]: promoters of myeloid differentiation in arrested cells, primary screen, cell-based, GFP/MAC1 double positive, flow cytometry, validation set (AID 588685;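 active means differentiation response of at least 50%, scaled between solvent and reference control, from cells with both markers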;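 further: compound exposure lasts four days before antibody staining and flow analysis; 0% = DMSO wells and 100% = 5 µM fulvestrant positive control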). The note with it: ER-HoxA9 marrow cells, stronger effect = higher value, normalized: vehicle 0, fulvestrant 100.

Inconclusive results are not listed. Calls of active or inactive are those of the source. Unless noted, no stated cut-off is given here; in the data, active means response above about 15%; inactive means the rest.

Chain of Integrin beta-1 (Homo sapiens) + Integrin alpha-4 (Homo sapiens) (P05556 whole entry, looked up): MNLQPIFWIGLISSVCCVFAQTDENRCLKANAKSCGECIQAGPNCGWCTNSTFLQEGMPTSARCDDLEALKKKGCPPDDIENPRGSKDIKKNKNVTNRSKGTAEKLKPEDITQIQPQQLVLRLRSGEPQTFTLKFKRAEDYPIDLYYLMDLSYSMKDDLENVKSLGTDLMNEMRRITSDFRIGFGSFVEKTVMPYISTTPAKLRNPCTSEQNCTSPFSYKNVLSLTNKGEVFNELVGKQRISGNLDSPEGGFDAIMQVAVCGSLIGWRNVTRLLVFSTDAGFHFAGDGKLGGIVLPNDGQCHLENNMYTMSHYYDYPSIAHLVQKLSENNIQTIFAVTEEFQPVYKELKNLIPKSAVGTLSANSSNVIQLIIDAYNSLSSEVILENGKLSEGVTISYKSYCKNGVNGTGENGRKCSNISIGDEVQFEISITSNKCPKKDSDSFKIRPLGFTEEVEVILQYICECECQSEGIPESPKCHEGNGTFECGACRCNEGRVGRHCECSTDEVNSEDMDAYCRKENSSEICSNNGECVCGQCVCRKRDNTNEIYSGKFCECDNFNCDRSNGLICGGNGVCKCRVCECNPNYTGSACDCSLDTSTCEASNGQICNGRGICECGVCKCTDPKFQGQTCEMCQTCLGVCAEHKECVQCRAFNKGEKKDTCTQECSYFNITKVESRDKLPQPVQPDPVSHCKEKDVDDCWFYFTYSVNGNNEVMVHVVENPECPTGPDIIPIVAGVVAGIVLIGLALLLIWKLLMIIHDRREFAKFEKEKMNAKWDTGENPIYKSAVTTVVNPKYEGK
Chain of Integrin beta-1 (Homo sapiens) + Integrin alpha-4 (Homo sapiens) (P13612 whole entry, looked up): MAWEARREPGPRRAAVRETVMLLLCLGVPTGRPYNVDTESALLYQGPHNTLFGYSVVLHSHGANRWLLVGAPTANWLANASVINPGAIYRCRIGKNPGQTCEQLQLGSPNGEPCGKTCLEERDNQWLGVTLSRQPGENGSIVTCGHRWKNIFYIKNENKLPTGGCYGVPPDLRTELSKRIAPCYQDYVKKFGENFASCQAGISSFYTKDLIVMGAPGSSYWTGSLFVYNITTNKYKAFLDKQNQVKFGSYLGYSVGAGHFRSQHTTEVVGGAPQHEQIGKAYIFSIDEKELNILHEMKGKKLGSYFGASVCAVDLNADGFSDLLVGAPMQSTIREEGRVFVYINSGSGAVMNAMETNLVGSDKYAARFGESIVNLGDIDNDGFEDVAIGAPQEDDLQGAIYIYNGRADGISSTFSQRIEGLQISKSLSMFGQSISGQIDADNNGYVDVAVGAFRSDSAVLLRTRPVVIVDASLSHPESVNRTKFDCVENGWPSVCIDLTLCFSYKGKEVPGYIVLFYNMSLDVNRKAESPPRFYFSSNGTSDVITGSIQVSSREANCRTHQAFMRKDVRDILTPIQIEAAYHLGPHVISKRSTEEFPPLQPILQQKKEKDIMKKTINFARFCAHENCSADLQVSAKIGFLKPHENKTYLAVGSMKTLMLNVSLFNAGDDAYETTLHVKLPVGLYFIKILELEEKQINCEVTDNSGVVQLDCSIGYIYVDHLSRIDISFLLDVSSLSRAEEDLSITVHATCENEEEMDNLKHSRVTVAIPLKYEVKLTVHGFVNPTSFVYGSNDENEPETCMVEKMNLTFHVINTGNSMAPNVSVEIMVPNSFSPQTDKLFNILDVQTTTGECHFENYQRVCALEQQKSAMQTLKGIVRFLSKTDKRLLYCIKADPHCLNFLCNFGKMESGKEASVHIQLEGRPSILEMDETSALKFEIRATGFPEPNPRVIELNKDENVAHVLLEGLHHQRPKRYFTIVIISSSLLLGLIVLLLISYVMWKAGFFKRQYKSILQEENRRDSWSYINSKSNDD
Chain of Beta-adrenergic receptor kinase 1 (Homo sapiens) (P25098 whole entry, looked up): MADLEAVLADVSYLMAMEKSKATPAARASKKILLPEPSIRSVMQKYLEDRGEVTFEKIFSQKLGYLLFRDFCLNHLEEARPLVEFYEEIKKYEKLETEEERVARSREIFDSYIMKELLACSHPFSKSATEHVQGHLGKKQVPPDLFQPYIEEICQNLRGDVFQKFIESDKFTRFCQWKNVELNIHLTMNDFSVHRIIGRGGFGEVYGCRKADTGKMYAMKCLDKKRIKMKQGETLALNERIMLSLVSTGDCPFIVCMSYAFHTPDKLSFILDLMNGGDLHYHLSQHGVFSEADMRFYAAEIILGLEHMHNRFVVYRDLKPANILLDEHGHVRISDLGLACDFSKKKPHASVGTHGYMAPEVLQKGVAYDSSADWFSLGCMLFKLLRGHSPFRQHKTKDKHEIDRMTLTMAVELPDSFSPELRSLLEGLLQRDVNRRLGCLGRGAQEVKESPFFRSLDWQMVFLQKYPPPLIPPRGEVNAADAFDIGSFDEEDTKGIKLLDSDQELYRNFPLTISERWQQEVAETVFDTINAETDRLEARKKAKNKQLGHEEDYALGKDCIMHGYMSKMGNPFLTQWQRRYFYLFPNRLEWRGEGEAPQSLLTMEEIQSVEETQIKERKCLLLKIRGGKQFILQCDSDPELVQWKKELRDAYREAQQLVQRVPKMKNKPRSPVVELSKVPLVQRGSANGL
Chain of Beta-2 adrenergic receptor (Homo sapiens) (P07550 whole entry, looked up): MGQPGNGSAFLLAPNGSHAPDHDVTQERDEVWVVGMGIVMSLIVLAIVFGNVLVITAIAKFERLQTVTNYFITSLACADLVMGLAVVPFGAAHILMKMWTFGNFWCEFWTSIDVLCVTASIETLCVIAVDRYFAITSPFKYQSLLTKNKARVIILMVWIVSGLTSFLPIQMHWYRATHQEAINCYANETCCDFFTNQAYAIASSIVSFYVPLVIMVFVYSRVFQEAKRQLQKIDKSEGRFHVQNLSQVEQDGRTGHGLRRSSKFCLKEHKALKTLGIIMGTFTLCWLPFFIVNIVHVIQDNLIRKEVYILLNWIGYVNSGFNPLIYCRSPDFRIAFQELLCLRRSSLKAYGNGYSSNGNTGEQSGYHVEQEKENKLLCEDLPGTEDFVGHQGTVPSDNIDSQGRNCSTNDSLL
Chain of ATP-binding cassette sub-family B member 6 (Homo sapiens) (Q9NP58 whole entry, looked up): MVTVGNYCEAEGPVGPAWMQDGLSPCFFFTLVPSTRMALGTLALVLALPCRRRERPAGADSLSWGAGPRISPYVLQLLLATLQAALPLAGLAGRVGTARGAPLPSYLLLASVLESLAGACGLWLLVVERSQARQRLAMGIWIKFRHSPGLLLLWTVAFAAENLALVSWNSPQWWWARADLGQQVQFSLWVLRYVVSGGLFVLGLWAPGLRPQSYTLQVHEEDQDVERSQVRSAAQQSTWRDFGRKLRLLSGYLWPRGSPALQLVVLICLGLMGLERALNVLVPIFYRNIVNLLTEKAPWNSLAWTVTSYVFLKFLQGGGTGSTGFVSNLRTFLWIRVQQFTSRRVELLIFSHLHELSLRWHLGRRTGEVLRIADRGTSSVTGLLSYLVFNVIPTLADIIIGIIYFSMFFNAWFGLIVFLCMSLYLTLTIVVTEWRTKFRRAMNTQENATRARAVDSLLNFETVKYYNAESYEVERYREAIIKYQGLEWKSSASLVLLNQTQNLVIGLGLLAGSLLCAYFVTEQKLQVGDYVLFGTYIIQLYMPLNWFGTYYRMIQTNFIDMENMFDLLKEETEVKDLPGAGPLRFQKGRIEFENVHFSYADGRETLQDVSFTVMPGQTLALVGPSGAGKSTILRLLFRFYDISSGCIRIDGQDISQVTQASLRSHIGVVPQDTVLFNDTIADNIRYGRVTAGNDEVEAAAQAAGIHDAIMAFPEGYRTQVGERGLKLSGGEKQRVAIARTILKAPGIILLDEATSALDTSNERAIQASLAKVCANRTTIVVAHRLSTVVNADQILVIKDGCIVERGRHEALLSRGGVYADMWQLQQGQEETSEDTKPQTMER
Chain of AP-2 complex subunit beta (Homo sapiens) (P63010 whole entry, looked up, the tested form may be a part, one chain of several): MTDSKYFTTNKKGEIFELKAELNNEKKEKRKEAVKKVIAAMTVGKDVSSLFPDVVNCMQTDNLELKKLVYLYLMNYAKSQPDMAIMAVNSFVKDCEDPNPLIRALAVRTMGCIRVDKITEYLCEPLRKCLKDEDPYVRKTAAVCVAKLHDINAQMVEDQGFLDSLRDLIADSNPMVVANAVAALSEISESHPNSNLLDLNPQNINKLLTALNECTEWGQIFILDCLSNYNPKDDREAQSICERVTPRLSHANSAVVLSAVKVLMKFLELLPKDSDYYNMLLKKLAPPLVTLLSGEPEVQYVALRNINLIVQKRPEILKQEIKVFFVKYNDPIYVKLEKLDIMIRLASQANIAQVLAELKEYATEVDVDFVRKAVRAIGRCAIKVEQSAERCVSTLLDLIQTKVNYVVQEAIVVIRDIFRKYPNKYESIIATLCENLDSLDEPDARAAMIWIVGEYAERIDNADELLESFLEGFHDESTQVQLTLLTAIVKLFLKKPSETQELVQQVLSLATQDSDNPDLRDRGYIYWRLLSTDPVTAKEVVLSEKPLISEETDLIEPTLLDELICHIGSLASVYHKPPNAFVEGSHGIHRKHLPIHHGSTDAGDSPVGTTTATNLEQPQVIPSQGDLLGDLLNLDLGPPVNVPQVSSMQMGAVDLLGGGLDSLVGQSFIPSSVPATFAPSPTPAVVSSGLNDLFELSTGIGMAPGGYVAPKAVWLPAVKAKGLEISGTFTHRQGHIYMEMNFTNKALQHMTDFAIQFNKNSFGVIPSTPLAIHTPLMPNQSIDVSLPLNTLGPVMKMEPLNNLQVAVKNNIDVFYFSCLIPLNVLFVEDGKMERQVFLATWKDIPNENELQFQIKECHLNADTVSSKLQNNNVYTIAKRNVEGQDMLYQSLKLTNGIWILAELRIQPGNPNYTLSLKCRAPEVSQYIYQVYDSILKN

A word on the inhibition: it is the change of the read-out against control, counted positive when it falls. For the compound `CCC(C(=O)OCCN(CC)CC)c1ccccc1` (stereo not given), in [1], the percent of DMSO control GFP was 101% (inactive). The values for the GFP response vs DMSO in test [2] and in test [4] were 101% (inactive) and 85.9% (inactive), respectively. For the same compound, the percent response of DMSO control in [3] was 98.2% (inactive). In [5], the GFP response, % of DMSO was 99.1% (inactive). In test [6], this compound showed a double positive events of 57.2%. In addition, the vesicle binding response in [6] was 33.7% (inactive). Further, the figures for the inhibition in [7], in test [11] and in test [15] were 2.55% (inactive), 19.7% (inactive) and 6% (inactive), respectively. Also, the superoxide response (% of plate) in test [8] is 97.2% (inactive). Further, in test [9], the aptamer binding inhibition was 5% (inactive). The response in [10] is 8.98% (inactive); in [12] it was -2.47% (inactive). The binding (% of control) in [13] is 98.8% (inactive). For the same compound, the efflux inhibition (fraction of control) in test [14] was 0.26 (inactive). Besides, the differentiation response in test [16] is 14.9% (inactive).

As for `CC1=NN(C(=O)c2ccc(Br)cc2)C(O)(c2ccccc2)C1` (stereo not given), in test [1], the percent of DMSO control GFP is 100% (inactive). For the same compound, the GFP response vs DMSO in test [2] was 96.6% (inactive); in test [4], 109% (inactive). In addition, in [3], the percent response of DMSO control is 102% (inactive). Further, the GFP response, % of DMSO in [5] was 103% (inactive). The same compound showed a double positive events in test [6] of 64.3%. For the same compound, in [6], the vesicle binding response is 165% (inactive). The inhibition in test [7] is 13.7% (inactive); in [11] it was -5.19% (inactive); in test [15], -9% (inactive). The superoxide response (% of plate) in test [8] was 86.9% (inactive). For the same compound, in test [9], the aptamer binding inhibition was 0% (inactive). In addition, the response is 5.99% (inactive) in [10] and -3.1% (inactive) in [12]. In addition, the binding (% of control) in test [13] is 96.8% (inactive). Moreover, the efflux inhibition (fraction of control) in [14] is 0.36 (inactive). Moreover, the differentiation response in test [16] was -4.57% (inactive).

For `NC(=O)C1CCCNC1` (stereo not given), the percent of DMSO control GFP in [1] is 106% (inactive). Further, the values for the GFP response vs DMSO in test [2] and in test [4] were 98.7% (inactive) and 98% (inactive), respectively. In addition, the percent response of DMSO control in test [3] was 109% (inactive). For the same compound, the GFP response, % of DMSO in [5] was 105% (inactive). Moreover, the double positive events in test [6] was 75.5%. Besides, the vesicle binding response in test [6] is 302% (inactive). The inhibition in [7] is 1.59% (inactive); in [11], 0.42% (inactive); in test [15], 10% (inactive). Further, the superoxide response (% of plate) in [8] was 104% (inactive). In test [9], the aptamer binding inhibition is -2% (inactive). The response in test [10] was 7.03% (inactive); in test [12], -3.07% (inactive). Besides, in [13], the binding (% of control) was 103% (inactive). Further, the efflux inhibition (fraction of control) in test [14] was 0.11 (inactive). Moreover, in test [16], the differentiation response is 8.59% (inactive).

As to `Cc1cn([C@H]2C=C[C@@H](CO)O2)c(=O)[nH]c1=O`, the percent of DMSO control GFP in test [1] was 101% (inactive). Further, the GFP response vs DMSO is 104% (inactive) in test [2] and 92% (inactive) in test [4]. Besides, in test [3], the percent response of DMSO control is 94.2% (inactive). The GFP response, % of DMSO in test [5] is 93.5% (inactive). In [6], this compound came in with a double positive events of 65.8%. Moreover, the vesicle binding response in test [6] is 705% (inactive). Besides, the inhibition in test [7] is 16.1% (inactive); in [11], -12% (inactive); in test [15], 3% (inactive). Also, the superoxide response (% of plate) in test [8] was 94.6% (inactive). For the same compound, in test [9], the aptamer binding inhibition is 3% (inactive). The response in test [10] is -6.71% (inactive); in [12], 3.71% (inactive). For the same compound, the binding (% of control) in test [13] is 101% (inactive). In test [14], the efflux inhibition (fraction of control) was 0.02 (inactive). Also, the differentiation response in [16] was 1.22% (inactive).

With `Cc1onc(-c2c(Cl)cccc2Cl)c1C(=O)NC1C(=O)N2C1SC(C)(C)C2C(=O)O` (stereo not given), in test [1], the percent of DMSO control GFP was 99.7% (inactive). The GFP response vs DMSO in [2] was 103% (inactive); in [4], 117% (inactive). For the same compound, the percent response of DMSO control in test [3] was 100% (inactive). For the same compound, in test [5], the GFP response, % of DMSO was 113% (inactive). This compound also returned a double positive events in test [6] of 59.6%. Further, in [6], the vesicle binding response is 207% (inactive). In addition, the inhibition in test [7] was -6.23% (inactive); in test [11], 5.02% (inactive); in [15] it was 3% (inactive). In addition, in test [8], the superoxide response (% of plate) was 83.9% (inactive). Moreover, in [9], the aptamer binding inhibition was 0% (inactive). The response was -26.4% (inactive) in test [10] and -4.49% (inactive) in test [12]. The binding (% of control) in test [13] is 103% (inactive). The efflux inhibition (fraction of control) in [14] was 0 (inactive). Also, the differentiation response in test [16] was -12.9% (inactive).
